# TDP-43 rescue – inhibitors of TDP-43 toxicity in yeast; actives 0.45% (n = 45,000); yeast TDP-43 toxicity rescue, BacTiter-Glo growth, 24 h; Potency, µM (doses to about 46.1 µM), most hits filed as activators; AID 1347073; active = well fitted activation curve with a large enough effect; note: 0% is about no effect; nearly all actives have a fitted effect of over 55% in size
#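 TDP-43-expressing yeast, pregrown in raffinose, seeded at OD600 0.02 in galactose medium with compound for 24 hr at 30 deg C. Growth read by BacTiter-Glo luminescence, so rescue of toxicity appears as activation.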
# Active calls of the source: *; i = inactive. Only a selection was taken, and hits are over-represented in it overall. Potency is the fitted concentration of half-maximal effect.
SMILES,TDP-43 rescue
CCOC(=O)c1c(CC(C)C)csc1NC=O,16µM*
O=C(Nc1cccc(OC(F)(F)F)c1)C1Cc2c(-c3ccco3)ccnc2O1 (configuration not stated),i
O=C(COC(=O)CCc1ccccc1)NCc1ccc2c(c1)OCO2,i
COc1ccc(C(=O)NC(=S)N2CCCCC2)cc1[N+](=O)[O-],i
COc1ccc(-c2[nH]ncc2C(=O)NCc2ccccc2C)cc1,i
CCCC(O)(CCC)C(=O)NNc1ccc(C)cc1,i
O=C(O)c1cccc(Nc2ccncc2[N+](=O)[O-])c1,i
O=C(Cc1ccccc1F)NCC(=O)Nc1ccccc1Br,i
CC(C)(C)c1n[nH]c(=S)n(/N=C/c2cccs2)c1=O,i
CC1=C(C(=O)NC(C)CCc2ccccc2)C2(CCC(C)CC2)OC1=O (configuration not stated),i
CSc1ccc(CN(C)C(=O)c2cc(Cl)c3c(c2)OCCO3)cc1,i
Cc1ccc(C(=O)N2CCN(S(=O)(=O)c3cc(Br)ccc3Br)CC2)o1,14µM*
CCc1ccccc1NC(=O)Cn1nnc(-c2nc(-c3ccncc3)no2)c1N,i
Cc1ccc(NC(=O)C2CCCN2S(=O)(=O)c2ccc3c(c2)n(C)c(=O)c(=O)n3C)cc1 (configuration not stated),i
Cc1nc2ccc(NC(=O)c3ccc(=O)[nH]c3)cc2s1,i
O=C(CCCSc1ccc(Cl)cc1)Nc1ccccc1O,11µM*
O=C(CCn1cnc2onc(-c3ccc(F)cc3)c2c1=O)Nc1ccc(F)c(Cl)c1,i
Cc1ccc(NC(=O)CN2C(=O)NC(C)(CC(C)C)C2=O)c(Br)c1 (configuration not stated),i
O=C(Cn1cc(C(=O)c2cccs2)c2ccccc21)Nc1ccc(Br)cc1,i
COc1ccc(CCNC(=O)C2=C(C)C(=O)OC23CCCCC3)c(OC)c1,i
Nc1c(-c2ccccc2)c(CN2CCOCC2)nn1-c1cccc([N+](=O)[O-])c1,i
O=C(c1ccco1)c1cn(CC(=O)N2CCCc3ccccc32)c2ccccc12,18µM*
O=C(CSc1ncnc2sc(-c3ccccc3)cc12)NC1CCS(=O)(=O)C1 (configuration not stated),i
CN=c1scc(-c2ccccc2F)n1/N=C/c1ccc[nH]1,i
CCc1nc2c(OCc3ccc(C(F)(F)F)cc3)cccn2c1N(C)C(=O)C1CC1,i
SMILES,TDP-43 rescue
N#CCCn1cc(C(=O)Nc2ccc([N+](=O)[O-])cc2)c(-c2cccs2)n1,i
Cc1sc(NC(=O)c2ccco2)nc1-c1ccccc1,13µM*
O=C(NCc1ccc(F)c(F)c1)c1cccc2c(-c3cccnc3)coc12,10µM*
CCC(C)c1ccc(O)c(NC(=S)NC(=O)c2cccnc2)c1 (configuration not stated),10µM*
O=C(NCc1cccc(Cl)c1)c1ccc(-c2ccc(F)c(F)c2)c2ccoc12,i
COc1ccc(CC(=O)O/N=C(\N)c2cccc([N+](=O)[O-])c2)cc1,i
O=C(COC(=O)c1c(Cl)ccc(Cl)c1Cl)NCC1CCCO1 (configuration not stated),14µM*
COc1ccc(-c2csc(NC(=S)NC(=O)c3cccs3)n2)cc1OC,i
CC(C1CC2CCC1C2)N1CC(O)=C(c2nc3ccccc3[nH]2)C1=N (configuration not stated),i
O=C(COC(=O)c1ccc(F)c(S(=O)(=O)N2CCOCC2)c1)NCc1ccc(F)cc1,i
N/C(=N\OC(=O)c1cccc(Cl)c1)c1cccnc1,11µM*
COC(=O)c1ccc(N2C(=O)CC(N3CCOCC3)C2=O)cc1 (configuration not stated),16µM*
CCCSc1ncc(Cl)c(C(=O)N(Cc2ccc(N(C)C)cc2)C2CCS(=O)(=O)C2)n1 (configuration not stated),i
Cc1cc[n+](CC(=O)Nc2nc3ccccc3s2)cc1,i
CCOc1ccc(S(=O)(=O)NCC2CCCO2)cc1NC(=O)c1ccccc1F (configuration not stated),i
CC(C1CC2CCC1C2)n1c(-c2cccs2)n[nH]c1=S (configuration not stated),14µM*
Cc1ccc(C(=O)/C=C/NCc2ccc(F)cc2)cc1,i
COc1ccccc1CNC(=O)Cc1ccc(OC)c(OC)c1,i
CC(NC(=O)OCc1ccccc1)C(=O)Oc1cc2oc(=O)cc(-c3ccccc3)c2cc1Cl (configuration not stated),4.5µM*
CCC(CC)C(=O)N(C)c1c(C)nc2c(OCCC3CCCCC3)cccn12,i
CCc1sc(C(=O)Nc2ccc3nc(C)sc3c2)cc1C,11µM*
O=C(O)c1nn(CCOc2cccc(Br)c2)c(=O)c2ccccc12,18µM*
O=C(CCCSc1nc2ccccc2s1)NCc1ccc2c(c1)OCO2,13µM*
CC(NS(=O)(=O)c1ccc2c(c1)OCCO2)c1ccccc1 (configuration not stated),i
CCOC(=O)c1c(-c2ccc(C)cc2)csc1NC(=O)c1cc(=O)c2cc(C)ccc2o1,i
SMILES,TDP-43 rescue
Cc1ccc(C)c(C2C(=O)c3ccccc3C2=O)c1,i
CC(C)(C)C(=O)Cn1c(=O)n(CCCCCC(=O)NCc2ccccc2Cl)c(=O)c2sccc21,i
CC(=O)Nc1nc(-c2ccc([N+](=O)[O-])cc2)cs1,i
CCOC(=O)c1oc2c(c1C)-c1nn(Cc3ccccc3Cl)cc1CC2,i
O=C(COc1ccc(Br)cc1CNC1CCCC1)Nc1ccccc1,i
Cn1cc(/C=N/NC(N)=S)c2ccccc21,i
c1ccc(-c2cc3nc(NCc4cccs4)ccn3n2)cc1,i
Nc1c(-c2nc(-c3ccncc3)no2)nnn1CC(=O)Nc1ccccc1,i
CSc1ccccc1C(=O)Nc1ccc2c(c1)CCC2,i
COC(=O)c1cc(OC)c(OC)cc1NC(=O)c1ccc(Br)o1,i
C#CCOc1nc(Nc2cccc([N+](=O)[O-])c2)nc(OCC#C)n1,i
CC(C)CNC(=O)c1c(F)c(F)c(F)c(F)c1F,i
O=C(Nc1ccc(C(=O)O)cc1)/C(=C/c1ccc2c(c1)OCO2)NC(=O)c1cccc(Br)c1,i
Nc1ccc(N2CCCC2)c(S(=O)(=O)Nc2cccc(C(F)(F)F)c2)c1,i
COc1c(OC(C)=O)ccc(/C=C/c2ccc3cccc(OCc4ccccc4)c3n2)c1[N+](=O)[O-],i
O=C(Nc1ccccc1Cl)C1C2CCCCC21 (configuration not stated),i
O=C(Nc1nnc(SCc2ccccc2)s1)c1cc2c(s1)CCCC2,i
C=CCNC(=O)Nc1ccc2nc(C)sc2c1,i
O=C(Nc1cccc(-c2nc3ccccc3[nH]2)c1)c1c(F)cccc1F,i
Cc1c(C(=O)N2CCOCC2)sc(NC(=O)c2ccccc2F)c1C#N,i
Cc1ccc(C(=O)COC(=O)[C@@H](NC(=O)c2ccco2)C(C)C)s1,i
COc1cc(/C=C(\C#N)C(=O)Nc2cccc3ncccc23)cc(OC)c1OC,i
COc1cccc(C(=O)NCCCNC(=O)c2ccccn2)c1,i
Cc1ccc(NC(=O)CN2C(=O)C(c3ccc(F)cc3)=NC23CCCCC3)c(C)c1,i
Cc1ccc(-n2nnnc2SCC(=O)NNC(=O)c2ccc([N+](=O)[O-])cc2)cc1,i
COc1cccc(NC(=O)Nc2nnc([C@@H]3C[C@H](O)[C@@H](CO)O3)s2)c1,i
CC(C)c1ccc(NC(=O)C2(C)Cc3c(-c4ccc(C(N)=O)cc4)ccnc3O2)cc1 (configuration not stated),i

# Screening data deposited in PubChem by National Center for Advancing Translational Sciences (NCATS).
